About 670 (32%) of roughly 2,100 compounds were called active. About 50% were inconclusive and are not listed. The list shows a part of the results. A number with no mark means an inactive call. Calls come from the whole dose curve; as a rule, active = well fitted inhibition curve with a large enough effect; inconclusive = small, poorly fitted or top-dose-only effect; inactive = no such curve, though single readings can be large or run the other way.
Test: CMV-Luciferase Counterscreen for Inhibitors of ATXN expression; note: nearly all actives have a fitted effect of over 55% in size
Conditions: HEK-293 CMV-luciferase reporter, luminescence, 24 h; series mostly up to 57.5 µM; activity change, negative = inhibition: at the top concentration
% is set by controls: 0 for no effect and ±100 for the full control effect; potency is the fitted concentration of half-maximal effect.

Structure (SMILES) | Potency | activity change, negative = inhibition
O=C(CCCOc1ccc(Cl)cc1Cl)N/N=C/c1ccccc1O | 2.51 µM (active) | –
CCn1c2ccccc2c2cc(NC(=O)COC(=O)Cc3cn4ccsc4n3)ccc21 | – | 33.4% [at 11.4 µM]
CCN1CCN(C(c2ccc(C(F)(F)F)cc2)c2ccc3cccnc3c2O)CC1 (configuration not stated) | 14.1 µM (active) | –
CCc1ccc(CNC(=O)c2cc3c(C)nc4ccccc4c3o2)cc1 | 10 µM (active) | –
CCCC(=O)NC(c1ccc(C(C)C)cc1)c1ccc2cccnc2c1O (configuration not stated) | 0.355 µM (active) | –
Cc1c(Cl)c([N+](=O)[O-])nn1Cc1ccc(C(=O)N/N=C\c2cc(Cl)ccc2O)o1 | 0.631 µM (active) | –
Cc1cc(C2=NNC(=NC3CC3)SC2)c(C)n1-c1ccccc1F | 0.631 µM (active) | –
CCN(CC)c1cc(C)c2cc(NC(=O)c3ccccc3OC)ccc2n1 | – | -29.6%
O=C(Cc1coc2cc3c(cc12)CCC3)OCC(=O)N1CCCC1=O | 15.8 µM (active) | –
O=C(Nc1cccnc1)C1Cc2c(-c3ccc4c(c3)OCO4)ccnc2O1 (configuration not stated) | – | -23.6% [at 11.4 µM]
CCc1ccc(NC(=O)COc2ccc(/C=C(/C#N)c3nc4ccccc4[nH]3)cc2OC)cc1 | 3.55 µM (active) | –
Cc1ccnc(NC(=S)N2CCN(c3cccc(C(F)(F)F)c3)CC2)c1 | – | 410%
Cc1cc(C)c2nc(N3CCCC(C(=O)N4CCN(c5ncccn5)CC4)C3)sc2c1 (configuration not stated) | 3.55 µM (active) | –
O=C(Nc1nnc(-c2ccc(F)cc2)o1)c1cc(Cl)sc1Cl | 10 µM (active) | –
O=[N+]([O-])c1ccc(NC(c2ccccc2)c2ccc3cccnc3c2O)cc1 (configuration not stated) | 2.51 µM (active) | –
Cc1nc(C(F)(F)F)c(C(=O)N/N=C(\N)c2ccccn2)s1 | 10 µM (active) | –
CCn1cc(C(=O)NCCCN2CCCC(C)C2)c(=O)c2cc(S(=O)(=O)N3CCc4ccccc4C3)ccc21 (configuration not stated) | – | -12.8%
CCN1CCN(c2ccc(S(=O)(=O)N3CCCCC3)cc2NC(=O)/C=C/c2ccc([N+](=O)[O-])cc2)CC1 | – | -17.9% [at 11.4 µM]
O=C(Cc1ccccc1)N/N=C/c1cc(Br)cc(Br)c1O | 2.51 µM (active) | –
O=C(COc1ccccc1Cl)Nc1ccc(N2CCN(C(=O)c3ccccc3)CC2)cc1 | 3.55 µM (active) | –
CCN(CC)c1ccc(/C=N/NC(=O)c2cccc(S(=O)(=O)N3CCOCC3)c2)c(O)c1 | 0.891 µM (active) | –
Cc1cc(NC(c2cccnc2)c2ccc3cccnc3c2O)no1 (configuration not stated) | 3.98 µM (active) | –

Structure (SMILES) | Potency | activity change, negative = inhibition
Cc1ccc(NC(=O)/C=C/c2ccc(S(=O)(=O)N3CCOCC3)cc2)cc1S(=O)(=O)N(C)C | 2.51 µM (active) | –
Cc1ccccc1OCC(=O)N/N=C/c1cccc2cccnc12 | 15.8 µM (active) | –
COc1ccc(Cc2[nH]n3c(=O)cc(C(C)C)nc3c2-c2ccccc2)cc1 | 8.91 µM (active) | –
Cc1cc2oc3cc(NCCC4CCCN4C)ccc3c(=O)c2cc1C (configuration not stated) | – | 108%
COc1ccc(Nc2oc(COc3ccccc3OC)nc2C#N)cc1 | 3.55 µM (active) | –
CCc1cc(-c2nnn(CCC3COCCO3)c2CC)ccc1-c1cn(CCc2c[nH]c3ccccc23)nn1 (configuration not stated) | 4.47 µM (active) | –
COc1ccc(Nc2nc(N3CCCC3)c3ccccc3n2)cc1 | 10 µM (active) | –
O=C(CCCN1C(=O)/C(=C/c2ccccc2Cl)SC1=S)NNC(=O)c1ccc(Cl)cc1 | 3.98 µM (active) | –
O=C(Nc1ccc(NC(=O)c2ccc(Cl)cc2Cl)cc1)c1cccs1 | – | -4.86%
c1ccc(CNc2nc(-c3ccccn3)nc3ccccc23)cc1 | 4.47 µM (active) | –
O=C(/C=C\c1ccco1)Nc1nc(-c2ccc3ccccc3c2)cs1 | 3.16 µM (active) | –
COc1ccc(C(=O)Cn2c(C(=O)/C=C/c3ccccc3)nc3ccccc32)cc1 | – | 92.9% [at 11.4 µM]
CCn1c(C)nc2cc(C(=O)N/N=C/c3cccc(OC)c3O)ccc21 | 2.51 µM (active) | –
O=C(N/N=C/c1cc([N+](=O)[O-])ccc1O)c1cccc2cc[nH]c12 | 2.82 µM (active) | –
NC(c1ccccc1)c1csc(NC(=O)Nc2ccccc2Oc2ccccc2)n1 (configuration not stated) | – | -22.9% [at 11.4 µM]
CC(C)C[C@H](N)c1cn([C@@H](CCCCN)C(=O)N2CCNCC2)nn1 | – | -7.7% [at 11.4 µM]
COc1ccc(CSCC(=O)N/N=C/c2ccccc2O)cc1 | 25.1 µM (active) | –
Cc1cccc(NC2=Nc3ccccc3N3C2=Nc2c(c(C)nn2-c2ccccc2)C3c2ccc(O)c(O)c2)c1 (configuration not stated) | – | -12.9% [at 11.4 µM]
O=C(Nc1nc(-c2ccccc2)cs1)c1ccccc1NS(=O)(=O)c1ccc(F)cc1 | 1 µM (active) | –
Oc1c(C(Nc2ccccn2)c2ccccn2)ccc2cccnc12 (configuration not stated) | 2.82 µM (active) | –
C=CS(=O)(=O)c1c2cc(OC)ccc2nc2ccc(OC)cc12 | – | -18.3%
COc1cccc(/C=N/NC(=O)c2cc(-c3ccccn3)nc3ccccc23)c1O | 2.82 µM (active) | –

Structure (SMILES) | Potency | activity change, negative = inhibition
CCCC/C(C)=N/NC(=O)c1cn(-c2ccccc2)nc1-c1ccccc1 | – | -28.6% [at 11.4 µM]
CN1CCC(N(C)C(=O)c2ccc(Cl)c(S(=O)(=O)N3CCc4ccccc43)c2)CC1 | – | -24.7%
CN(C)C(=O)c1cccc(-c2cnc3c(NC=O)cc(-c4ccccc4N(C)C)cn23)c1 | – | -27.7% [at 11.4 µM]
Oc1c(C(Nc2ccccn2)c2cccnc2)cc(Cl)c2cccnc12 (configuration not stated) | 12.6 µM (active) | –
CS(=O)(=O)N1CCC(Oc2cccc(C(=O)NCCCC3CCCC3)c2)CC1 | 14.1 µM (active) | –
Cc1cccc2c1-c1sc(C(=O)Nc3ccccc3N3CCN(C)CC3)cc1CO2 | 22.4 µM (active) | –
O=C(Nc1ccc(NC(=O)c2cccs2)cc1)c1ccc2c(c1)OCO2 | – | -7.86% [at 11.4 µM]
CCN(CC)c1nc(-c2ccccn2)nc(-c2ccccc2)c1C#N | 7.08 µM (active) | –
O=C(N/N=C/c1ccccc1O)c1cccc(C(F)(F)F)c1 | 0.501 µM (active) | –
Cc1cc(Nc2cccc([N+](=O)[O-])c2)n2c(nc3ccccc32)c1C#N | 1.26 µM (active) | –
CC(C)(C)S(=O)(=O)/C(C#N)=N/Nc1ccc(Cl)cc1 | 7.94 µM (active) | –
Cc1cc(N2CCN(c3nc(-c4ccccc4)cs3)CC2)c2ccccc2n1 | 3.55 µM (active) | –
CC1Cc2cc(-c3csc(NC(=O)Cc4cccs4)n3)ccc2N1S(C)(=O)=O (configuration not stated) | 1.41 µM (active) | –
CCN(CC)CCNc1ccc(CO)c2sc3ccccc3c(=O)c12 | 17.8 µM (active) | –
Cc1cc(C(=O)N/N=C/c2cc(Br)cc(Br)c2OC(=O)c2cccc(F)c2)n[nH]1 | 4.47 µM (active) | –
CN(C)CCNc1ncnc2c1ncn2[C@H]1CN(Cc2ccc(-c3ccccc3)cc2)C[C@@H](CO)O1 | – | -29.3%
CCCCC(=O)NC(c1ccc(Cl)cc1Cl)c1ccc2cccnc2c1O (configuration not stated) | 0.794 µM (active) | –
OC1(c2ccc(Cl)cc2)CCN(Cc2c[nH]c3ccccc23)CC1 | – | -23.5% [at 11.4 µM]
Cc1cc(SCC(=O)NN)c2cc(Br)ccc2n1 | – | 0.829%
CCC1(c2ccccc2)ON(c2c(Br)cccc2Br)C1=O (configuration not stated) | 17.8 µM (active) | –
c1cc2c(cc1-c1cnc3n1CCC3)OCCO2 | – | 59.6%
C/C(=N\NC(=O)Cc1ccc(Cl)cc1)c1ccccc1O | 11.2 µM (active) | –

Structure (SMILES) | Potency | activity change, negative = inhibition
COc1cccc(CN(C)C(=O)CNC(=O)c2ccc(-c3ccccc3)cc2)c1OC | 5.01 µM (active) | –
O=C(N/N=C/c1cc(Cl)ccc1O)c1cccnc1 | 0.631 µM (active) | –
CN(C)c1nc(N/N=C/c2c[nH]c3ccccc23)nc(N2CCOCC2)n1 | – | -16.1% [at 11.4 µM]
O=S(=O)(c1ccc(Cl)cc1)N1CCN(Cc2ccc(O)c3ncccc23)CC1 | 8.91 µM (active) | –
CCC(CC)C(=O)c1c[nH]c(C(=O)NCc2ccccn2)c1 | – | 5.87%
NC(Cc1ccc(C(F)(F)F)cc1)c1csc(Nc2nccc(C(F)(F)F)n2)n1 (configuration not stated) | – | -10.1% [at 11.4 µM]
O=C(N/N=C/c1cc([N+](=O)[O-])ccc1O)c1cccc(N2CCCC2=O)c1 | 7.94 µM (active) | –
COc1cccc(/C=N/NC(=O)CSc2ccccc2C)c1O | 7.08 µM (active) | –
O=C(O)COc1ccc2oc3ccccc3c2c1 | – | -24.7% [at 11.4 µM]
CO[C@@]12[C@@H]3N[C@@H]3CN1C1=C(C(=O)C(N)=C(C)C1=O)[C@@H]2COC(N)=O | – | 10.2% [at 11.4 µM]
COc1ccc(N(C)S(=O)(=O)c2ccc(Cl)c(C(=O)NCCc3ccc(Cl)cc3)c2)cc1 | 14.1 µM (active) | –
Cc1ccc(CN2CC(C(=O)Nc3ncc(C)s3)CC2=O)cc1 (configuration not stated) | – | 242% [at 11.4 µM]
Cc1ccc(Cl)cc1N1CCN(C(=O)CCS(=O)(=O)c2ccc3c(c2)NC(=O)CO3)CC1 | 14.1 µM (active) | –
Cc1ccc(C)c(NC(=O)c2ccccc2NS(=O)(=O)c2cc([N+](=O)[O-])ccc2C)c1 | 1 µM (active) | –
O=C(N/N=C/c1c(O)ccc2ccccc12)c1cccc(C(F)(F)F)c1 | 2.82 µM (active) | –
COc1cnc(-c2ccccn2)nc1NC(C)C | 8.91 µM (active) | –
COc1ccc(CCNC(=O)c2cc(-c3cc(C)cc(C)c3O)n[nH]2)cc1OC | 20 µM (active) | –
CCOC(=O)c1cnc(-n2nc(C)cc2C)nc1NC1CCCC1 | 1.78 µM (active) | –
COc1cc(C(=O)OC(C)C(=O)N2CCc3ccccc3C2)ccc1OCC(=O)N1CCOCC1 (configuration not stated) | – | -9.5% [at 11.4 µM]
Nc1c(C(=O)NCc2ccccc2)c2nc3ccccc3nc2n1-c1ccc2c(c1)OCO2 | – | 26.3% [at 11.4 µM]
O=C(/C=C/c1ccc(Cl)cc1)Nc1ccc(CN2CCOCC2)cc1 | 3.16 µM (active) | –

Reference: PubChem BioAssay AID1745847 (National Center for Advancing Translational Sciences (NCATS), 2022)
